# proKLK7 act: proKLK7 zymogen activators, primary screen, biochemical, fluorescence intensity; hit rate 0.9% among 370,000; AID 652039, 2013; activation, % at 7 µM; purified proKLK7, EDANS-DABCYL substrate fluorescence; 100% is mature enzyme control, 0% vehicle;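 active means activation above the mean of all tested compounds plus 3 SD, computed per campaign excluding outliers beyond control limits, cut at about 13% in these data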
# Target sequence (P49862 whole entry, looked up): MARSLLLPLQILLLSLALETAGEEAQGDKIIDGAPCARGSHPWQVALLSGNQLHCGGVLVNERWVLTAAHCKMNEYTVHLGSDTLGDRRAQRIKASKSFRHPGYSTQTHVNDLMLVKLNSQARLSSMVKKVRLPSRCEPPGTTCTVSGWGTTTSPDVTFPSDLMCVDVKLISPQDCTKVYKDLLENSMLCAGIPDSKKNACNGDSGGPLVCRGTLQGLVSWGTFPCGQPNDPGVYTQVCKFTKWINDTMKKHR
# GC-A act: GC-A stimulated cGMP production enhancers – HEK293 GC-A cells, cGMP TR-FRET, EC30 ANP, primary screen. activation, % at 10 µM. hit rate 0.14% among 370,000. 0% at EC30 ANP, 100% saturating ANP; in the data active means activation above about 40%
# ADAM10 inh: human ADAM10 inhibitors, primary screen, biochemical, QFRET, HTS. Disintegrin and metalloproteinase domain-containing protein 10 (Homo sapiens), O14672. inhibition, % at 7 µM. AID 720582, 2013. hit rate 0.62% among 370,000. recombinant ADAM10, EDANS/DABCYL FRET peptide cleavage, 3 h;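 active means inhibition above a per-campaign cutoff equal to the mean of compounds falling between control-based bounds plus 3 SD, cut at about 20% in these data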
# ADAM17 inh: ADAM17 inhibitors, primary screen, biochemical, QFRET. recombinant ADAM17, EDANS/DABCYL FRET peptide cleavage. Disintegrin and metalloproteinase domain-containing protein 17 (Homo sapiens), P78536. hit rate 0.83% among 370,000. inhibition, % at 6.95 µM;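 active means inhibition above the mean of compounds lying between control limits plus 3 SD, set per campaign, cut at about 8.5% in these data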
# GC-B act: human GC-B receptor activators, primary screen, HEK293 GC-B cells, cGMP TR-FRET, EC30 CNP | Atrial natriuretic peptide receptor 2 (Homo sapiens), P20594 | 0% at EC30 CNP, 100% saturating CNP | activation, % at 10 µM | hit rate 0.11% among 370,000 | AID 1920062, 2024;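 active means activation at 10 µM reaching about 35% in either raw or pattern-adjusted values, limit read from the data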
# Hits are given with their value; 0 = inactive; - = no result shown. The list is not random: actives were taken first. Their share in the collection is about 2.2%.
SMILES,proKLK7 act,GC-A act,ADAM10 inh,ADAM17 inh,GC-B act
CCOC(=O)C1=C(N)Oc2cc(O)ccc2C1c1ccc(C)cc1 (configuration not stated),0,48.6,0,0,0
Cn1cnc(C(=O)NCc2ccc(CNC(=O)OC(C)(C)C)cc2)c1C(=O)NCc1ccc(CNC(=O)OC(C)(C)C)cc1,0,0,21,11,0
O=C([C@@H]1C[C@H]1c1ccccc1)N1CC[C@H]2[C@H](CCCN2Cc2cc(F)cc(F)c2)C1,0,0,0,0,0
Cc1ccc([N+](=O)[O-])cc1N(CC(=O)NC1CCCC1)S(C)(=O)=O,0,0,0,0,0
CCOC(=O)c1c(C)n(CCOc2ccccc2)c2ccc(O)cc12,0,56.5,0,0,0
CCOC(=O)c1ccc(NC(=O)Cn2ncc(Cl)c(Cl)c2=O)cc1,0,60.7,0,0,0
O=C(CSc1nc2ccccc2o1)N/N=C/c1ccccc1,0,0,0,0,0
CCCc1nn(C)c2c(=O)[nH]c(-c3cc(S(=O)(=O)N4CCN(C)CC4)ccc3OCC)nc12,0,51.8,0,0,57.5
COC(=O)c1ccccc1NC(=O)NCC1CCN(Cc2ccc(OC)cc2)CC1,0,0,0,0,0
O=[N+]([O-])c1cc(/C=N/NC(=S)Nc2ccccc2Cl)ccc1Cl,0,57.8,0,0,0
C=CC[C@@H](CC(=O)OC(C)(C)C)C(=O)OC[C@@H]1CCCN1C(=O)[C@@H](CC=C)CC(=O)N[C@@H](CO)Cc1ccccc1,0,0,0,0,0
COc1ccc(-c2cnc3c(NC=O)cc(-c4cc(OC)c(OC)c(OC)c4)cn23)cc1OC,0,0,0,0,38.7
COc1ccc(Oc2coc3cc(O)ccc3c2=O)cc1,0,0,0,0,0
Clc1ccccc1Cn1ccc2ccc(-c3ccc4ccn(Cc5ccccc5Cl)c4c3)cc21,0,0,0,0,0
CCOC(=O)CSc1nc(-c2ccccc2)ns1,0,55.1,0,0,0
COC(=O)[C@H](C)N(CCc1cn(Cc2ccccc2)nn1)S(=O)(=O)c1ccccc1Br,0,0,0,0,0
Cn1cc(SCC(=O)NCc2ccc(F)cc2)c2ccccc21,0,0,0,0,0
CC(C)(C)C(=O)OC12CCCN(C1)/C(=C/c1ccc(C#N)cc1)C2 (configuration not stated),0,0,0,0,0
O=S1(=O)c2ccc(N3CCCC3)cc2Oc2ccccc2CN1Cc1cn(Cc2ccc(C(F)(F)F)cc2)nn1,0,0,0,0,0
CC(C)(C)OC(=O)NCC(=O)Oc1cc2oc(=O)cc(-c3ccccc3)c2cc1Cl,15.6,0,0,0,0
COc1ccc2nc(NC(=O)C3CCN(S(=O)(=O)c4cccs4)CC3)sc2c1,0,0,0,0,0
CCN1C(=S)N[C@@H](c2cccc(F)c2)C(C(=O)OC)=C1C,0,0,0,0,45.4
COc1cccc(-c2nc(CS(=O)(=O)CC(=O)Nc3cccc(C(C)=O)c3)c(C)o2)c1,0,0,0,0,0
Cn1c(=O)c2c(nc(NC3CCCCC3)n2Cc2ccccc2)n(C)c1=O,0,79,0,0,54
O=C(/C=C/c1ccc(Cl)cc1Cl)OCC(=O)N1CCCC1,0,41,0,0,0
SMILES,proKLK7 act,GC-A act,ADAM10 inh,ADAM17 inh,GC-B act
CCOC(=O)CCSc1nc(-c2ccc3c(c2)OCO3)cc(C(F)(F)F)c1C#N,0,42,0,0,0
CCN(CC)c1ccc(NC(=O)c2cccc(C)c2)cc1S(=O)(=O)Nc1ccccc1OC,0,0,25,13,0
CS(=O)(=O)c1sc(C#N)c2c1C(=O)CC(c1ccccc1)C2 (configuration not stated),0,0,0,0,48.4
O=C(OC12CCCN(C1)/C(=C/c1cccc(Cl)c1)C2)c1ccco1 (configuration not stated),0,0,0,0,0
CCCC[C@@H]1C(=O)N2N=C(c3ccccc3)c3ccccc3[C@H]2N2N=C(c3ccccc3)c3ccccc3[C@@H]12,0,0,0,0,0
COc1ccc(-c2csc(NC(=O)C3CCCCN3S(=O)(=O)c3ccccc3)n2)cc1 (configuration not stated),0,0,0,10.2,0
O=C(c1cc(COc2c(F)cccc2F)on1)N1CCC(c2ccccc2F)C1 (configuration not stated),0,0,0,0,0
C/C(Cl)=C\Cn1c(Nc2ccccc2)nc2c1c(=O)n(C)c(=O)n2C,0,62,0,0,55
O=C(/C=C/c1ccc(Cl)cc1Cl)NCCSCc1ccccc1,0,0,0,0,0
Cc1cccc(Nc2nnc(-c3ccc(N4CCOCC4)c([N+](=O)[O-])c3)c3ccccc23)c1,0,0,0,0,48
CCCCn1c(N)c(N(CCOC)C(=O)c2cc(=O)[nH]c3ccccc23)c(=O)[nH]c1=O,0,0,0,0,0
O=C(Nc1nc2n(n1)C(c1ccccc1)C=C(c1ccccc1)N2)c1ccco1 (configuration not stated),0,0,0,0,0
O=c1c(Cl)cc(Cl)nn1-c1ccccc1,0,47,0,0,0
CCCN1CCS(=O)(=O)N(Cc2cn(Cc3ccc(F)cc3)nn2)C(C(=O)OC)C1 (configuration not stated),0,0,0,0,0
O=C(N[C@H]1C[C@@H]2O[C@H](CO)CC[C@@H]2O[C@@H]1CCc1ccc(-c2cccnc2)cc1)c1cccc(F)c1,0,0,0,0,0
O=S(=O)(CC1NCc2cc(F)ccc21)NCc1ccc(F)cc1 (configuration not stated),0,0,0,0,0
Cc1ccc(CNC(=O)CS(=O)Cc2nc(-c3ccccc3C)oc2C)cc1 (configuration not stated),0,0,0,0,110.5
O=C(OC12CCCN(C1)/C(=C/c1ccc(Cl)cc1)C2)C1CCCC1 (configuration not stated),0,0,0,0,0
COc1ccc2sc(-c3ccc(S(C)(=O)=O)cc3)c(C(=O)NCCc3c[nH]c4ccccc34)c2c1,0,0,0,0,39.0
CCCCCn1c(NC2CCCCC2)nc2c1c(=O)[nH]c(=O)n2C,0,48,0,0,0
C=CCn1c(N)c(C(=O)NCCC2=CCCCC2)sc1=S,0,0,0,0,37.6
CCOC(=O)N1CCN(CCC(=O)c2ccc(Br)cc2)CC1,0,53.1,0,0,0
O=C(c1cnn2c(-c3ccccc3)cc(-c3ccccc3)nc12)N1CCN(Cc2ccccc2)CC1,0,0,0,0,35.1
COc1ccc(C(=O)C2(C(=O)NCCO)CC(c3ccccn3)=NO2)cc1 (configuration not stated),0,0,0,0,0
Cc1cccc(COCC(Cc2ccccc2)N2CCN(C(=O)c3ccc(Cl)c(Cl)c3)CCC2=O)c1 (configuration not stated),0,0,28.2,0,0

# Compound activity deposited in PubChem by several laboratories.
